55 molecules from PubChem BioAssay AID652048 (National Center for Advancing Translational Sciences (NCATS), 2013) can be followed below.

The whole screen tested about 410,000 compounds, of which about 2,400 (0.59%) were called active. Only a selection was taken, and actives are over-represented in it overall. Unmarked numbers belong to inactive results. Cut-off read from the data, not from the text of the source: active = max activation above about 30%; inactive = the rest. *1 amine or outer side, *2 acyl side, *3 side chain or, on linkers, in order; H or OH if unused. Where a SMILES comes first, the peptide text is derived from it. Bridges are numbered along the chain shown (N, C = ends). [ ]: non-standard residue; d: D form. The star is where a group is joined. X2 = NC1=N[C@@H]([C@H](N[*:1])C(=O)[*:2])C[C@H](O)N1; ΔAla(Z-3-ureido) = NC(=O)N/C=C(\N)C(=O)O; β3hOrn = NCCC[C@H](N)CC(=O)*; Dap = NC[C@H](N)C(=O)O

Sequence of D(3) dopamine receptor (Homo sapiens) (P35462 whole entry, looked up): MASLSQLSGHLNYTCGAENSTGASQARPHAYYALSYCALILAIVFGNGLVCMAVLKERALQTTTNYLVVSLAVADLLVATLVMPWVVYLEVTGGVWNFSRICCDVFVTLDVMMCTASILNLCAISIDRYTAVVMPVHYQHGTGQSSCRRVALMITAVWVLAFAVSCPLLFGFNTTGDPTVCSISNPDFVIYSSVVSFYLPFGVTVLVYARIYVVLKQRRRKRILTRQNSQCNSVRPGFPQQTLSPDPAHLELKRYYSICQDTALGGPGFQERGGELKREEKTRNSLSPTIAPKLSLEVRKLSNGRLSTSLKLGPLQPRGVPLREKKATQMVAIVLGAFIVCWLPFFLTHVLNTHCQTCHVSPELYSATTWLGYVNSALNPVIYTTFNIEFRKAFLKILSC

This assay concerns the target D(3) dopamine receptor (Homo sapiens) (UniProt P35462). In words: qHTS of D3 Dopamine Receptor Agonist: qHTS. Note: 0% is about no effect. The settings on record: D3R DiscoveRx beta-arrestin cells, luminescence, 90 min; stronger effect = higher value. The essentials: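 Agonist mode: compounds and dopamine controls were applied to plated cells for 90 min at 37 degrees C after an overnight attachment at 1500 cells/well. Luminescent read-out followed 30 - 60 minutes at room temperature with DiscoveRx detection reagent.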
In the case of `Oc1ccc(Cl)c2c1CCC2`, the max activation was -6.75%.

On to `CCOc1ccc(S(=O)(=O)N(CC(=O)NCCSCc2ccc(C)cc2)c2ccccc2)cc1`, for which the max activation is 1.63%.

On to `COc1ccc(N(Cc2ccc(N(C)C)cc2)C(=O)c2ccc(S(C)(=O)=O)cc2)cc1`, for which the max activation is -1.61%.

As for `O=C(CCC1N=C2c3ccccc3N=C(SCc3ccccc3F)N2C1=O)NCCc1ccccc1` (stereo not given), the max activation is 5.62%.

With `Cc1cccc2nc(CSc3nc4[nH]ncc4c(=O)n3-c3cccc(Cl)c3)cc(=O)n12`, the max activation is 32.7% (active).

Turning to `Cc1oc2ccc(O)c(CN3CCCCC3)c2c1C(=O)Nc1cccc(C(F)(F)F)c1`, the max activation is 0.725%.

With `COC(=O)c1ccc(NC(=O)c2ccccc2NS(=O)(=O)c2ccccc2)cc1`, the max activation is 34.2% (active).

As for `CCOc1ccc(CNC(=O)c2cc(=O)[nH]c3ccc(S(=O)(=O)N4CCCCC4)cc23)cc1`, the max activation was 1.15%.

For `Cc1ccc(S(=O)(=O)c2nnn3c2nc(N2CCN(c4ccccc4F)CC2)c2cc(Cl)ccc23)cc1C`, the max activation is 4.43%.

For `COc1ccc(-n2cnnc2SCC(=O)Nc2cccc(S(N)(=O)=O)c2)cc1`, the max activation was 0.641%.

Consider `CCOC(=O)c1cnc(SCC(=O)Nc2cccc(OC)c2)nc1N`, for which the max activation is 6.65%.

Turning to `NNc1nnc(Cc2ccncc2)c2ccccc12`, the max activation was 4.9%.

With `NC(=O)c1ccsc1NC(=O)COC(=O)Cc1n[nH]c(=O)c2ccccc12`, the max activation is -0.194%.

Take `O=C1CCC(=O)N(O)CCCCCNC(=O)CCC(=O)N(O)CCCCCNC(=O)CCC(=O)N(O)CCCCCN1`: the max activation was 65.3% (active).

Regarding `Cc1ccc(-c2nnc(CN3CCN(C)CC3)o2)cc1`, the max activation is -9.28%.

As for `CC(=O)Nc1ccc(NC(=O)C2CCCN(S(=O)(=O)c3ccc4c(c3)CCCC(=O)N4)C2)cc1` (stereo not given), the max activation is 6.84%.

As for `CCOC(=O)c1c(NC(=O)/C=C/c2ccc(OC)cc2)sc2c1CCC(C)C2` (stereo not given), the max activation is 59.2% (active).

Take `COc1ccc(C(=O)NC(=S)Nc2ccccc2N2CCN(S(C)(=O)=O)CC2)cc1OC`: the max activation was 34.6% (active).

In the case of `COc1cc(CNCCSc2nnnn2C)ccc1OCc1ccc(Cl)cc1Cl`, the max activation is -19%.

As for `Cc1cc2c(cc3c(SCc4nc(-c5ccccc5)oc4C)nnc(C)n32)o1`, the max activation is -6.34%.

Take `COc1cc(Cl)c(NC(=O)C(NS(=O)(=O)c2cccs2)C(C)C)c(OC)c1` (stereo not given): the max activation is 6.54%.

As to `C=C1CC[C@H](O)CC1=C/C=C1\CCC[C@]2(C)[C@@H]([C@H](C)/C=C/[C@H](C)C(C)C)CC[C@@H]12`, the max activation is 14.3%.

With `COc1ccc(-c2nc3cc(C)ccn3c2NC2CCCCC2)cc1SC1CCCCC1`, the max activation is 18.2%.

For `COC(=O)c1c(NC(=O)c2cc(=O)c3c(C)cc(C)cc3o2)sc2c1CCCC2`, the max activation is 4.95%.

In the case of `CCCN(CCC)CCNC(=O)Cn1cnc2sc(C)c(S(=O)(=O)N3CCC(C)CC3)c2c1=O`, the max activation was -7.98%.

Take `COc1cc(C#Cc2ccc3cc(CCCO)oc(=O)c3c2)cc(OC)c1`: the max activation is 41.1% (active).

Regarding `CCOc1ccccc1NC(=O)CCn1cnnn1`, the max activation was 4.34%.

In the case of `CN(Cc1cccc2ncccc12)C(=O)CC1C(=O)NCCN1Cc1ccc(F)cc1` (stereo not given), the max activation is 32.9% (active).

With `CSCCC(NS(=O)(=O)c1ccc(C)cc1)C(=O)N1CCCC1` (stereo not given), the max activation is -0.577%.

In the case of `C/C=C/C1=C(C(=O)O)N2C(=O)[C@@H](NC(=O)[C@H](N)c3ccc(O)cc3)[C@H]2SC1`, the max activation is -0.123%.

For the molecule `O=C(COC(=O)c1cc(=O)[nH]c2ccccc12)NCc1cccc(Cl)c1`, the max activation is 3.7%.

As for `COc1ccccc1-n1c(-c2ccc(C)cc2)cn2c3c(=O)n(C)c(=O)n(C)c3nc12`, the max activation is -0.938%.

With `Cc1onc(-c2ccc(F)cc2F)c1C(=O)Nc1cccc(C(F)(F)F)c1`, the max activation was -14.1%.

Take `CCOC(=O)N1CCN(Cc2nc3cc(NC(=O)CC)ccc3n2CC)CC1`: the max activation is -5.31%.

With `CCCc1c2oc(C(=O)O)cc(=O)c2cc2c(=O)cc(C(=O)O)n(CC)c12`, the max activation is -9.91%.

As to `CC1CCCN(c2csc3ccc(F)cc3c2=O)C1` (stereo not given), the max activation was 5.02%.

For `CCOC(=O)c1ccc(NC(=O)CCS(=O)(=O)c2ccc(C)cc2)cc1`, the max activation was 4.32%.

As for `CCCCCCCCCCCCCCCCO`, the max activation is 11.6%.

Turning to `COc1ccccc1N1CCN(c2ncnc3sc(C)c(-c4ccccc4)c23)CC1`, the max activation is 50.8% (active).

With `Cc1cc2nc(-c3ccc(NC(=O)c4cccnc4)cc3)oc2cc1C`, the max activation was 32.8% (active).

Regarding `Cc1c(C)n(Cc2ccc(Cl)cc2)c2ccc(C(=O)N3CCN(c4ccccc4F)CC3)cc12`, the max activation was -3.88%.

`NCCC[C@H](N)CC(=O)N[C@H]1CNC(=O)[C@H]([C@H]2C[C@H](O)NC(N)=N2)NC(=O)/C(=C/NC(N)=O)NC(=O)[C@H](CO)NC(=O)[C@H](CO)NC1=O` (β3hOrn-[Dap]SS[ΔAla(Z-3-ureido)][X2]; lactam 1-C): the max activation is 4.66%.

In the case of `COc1ccc(C)cc1NC(=O)C(=O)NCCc1sc(-c2cccc(C)c2)nc1C`, the max activation is 3.11%.

Turning to `CCc1ccccc1NC(=O)CSc1nc(C)c(C(=O)Nc2ccccc2)c(-c2ccc(Cl)cc2)c1C#N`, the max activation is 3.31%.

Consider `COC(=O)c1ccc(NC(=O)CCc2c(C)nn(-c3ccc(N4CCCC4)nn3)c2C)cc1`, for which the max activation is -2.49%.

As to `CCOc1ccccc1NC(=O)Cc1cccs1`, the max activation is 49.3% (active).

`CCOc1ccccc1CNC(=O)c1ccc(-n2c(C)cc3c2CCC(C)C3)cc1` (stereo not given): the max activation is -10.9%.

`Cc1c(CC(=O)N2CCN(C(=O)C3COc4ccccc4O3)CC2)c(=O)oc2c(O)c(O)ccc12` (stereo not given): the max activation is 40.6% (active).

Regarding `C#C[C@]1(O)CC[C@H]2[C@@H]3CCC4=C/C(=N/O)CC[C@@H]4[C@H]3CC[C@@]21CC`, the max activation is 4.22%.

Regarding `CCc1ccccc1NC(=O)CN(C)S(=O)(=O)c1ccc2c(c1)c(=O)n(C)c(=O)n2C`, the max activation is -4.93%.

Turning to `Cc1ccnc(SCCn2c(Br)nc3c2c(=O)[nH]c(=O)n3C)n1`, the max activation is 5.98%.

Consider `COc1ccc(CNC(=O)CCc2c(C)nn(-c3ccc(N4CCCC4)nn3)c2C)cc1`, for which the max activation is 9.29%.

`CCCCOc1ccc(-c2ncc(C(=O)OCC)c(N)n2)cc1`: the max activation is 85% (active).

Take `Cc1noc(C)c1C(=O)NCCc1ccc(S(N)(=O)=O)cc1`: the max activation is 4.23%.

Take `COc1ccc(CCNC(=O)CCCn2c(=O)c3ccccc3n(Cc3ccc(C)cc3)c2=O)cc1OC`: the max activation is -1.49%.
